Experimental findings from the supplement of paper PMC10849652 are described below.

About 8,800 targets were measured; listed, in parts, are those with a hit and a random draw of the rest. About 0.5% of all pairs of compound and target were hits. A number with no mark means an inactive call.

Chain of UniProt P26374 (P26374 whole entry, looked up): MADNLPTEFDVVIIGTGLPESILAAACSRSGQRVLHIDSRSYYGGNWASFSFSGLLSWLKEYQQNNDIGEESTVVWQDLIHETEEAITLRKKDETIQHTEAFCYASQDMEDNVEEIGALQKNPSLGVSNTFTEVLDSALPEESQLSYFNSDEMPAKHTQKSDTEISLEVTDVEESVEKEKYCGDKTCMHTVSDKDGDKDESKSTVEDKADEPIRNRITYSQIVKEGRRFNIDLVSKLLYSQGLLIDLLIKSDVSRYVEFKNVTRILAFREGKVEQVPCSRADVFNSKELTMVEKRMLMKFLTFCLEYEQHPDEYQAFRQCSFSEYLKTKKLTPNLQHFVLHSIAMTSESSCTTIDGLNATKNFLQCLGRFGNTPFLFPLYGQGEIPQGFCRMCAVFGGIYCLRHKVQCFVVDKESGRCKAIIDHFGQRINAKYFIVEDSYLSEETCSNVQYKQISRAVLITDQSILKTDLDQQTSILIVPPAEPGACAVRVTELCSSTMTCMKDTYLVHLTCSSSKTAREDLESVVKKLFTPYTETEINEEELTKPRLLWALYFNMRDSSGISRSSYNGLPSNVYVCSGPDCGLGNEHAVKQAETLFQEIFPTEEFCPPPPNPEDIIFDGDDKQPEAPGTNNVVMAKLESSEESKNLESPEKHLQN
Chain of UniProt Q8IWV2 (Q8IWV2 whole entry, looked up): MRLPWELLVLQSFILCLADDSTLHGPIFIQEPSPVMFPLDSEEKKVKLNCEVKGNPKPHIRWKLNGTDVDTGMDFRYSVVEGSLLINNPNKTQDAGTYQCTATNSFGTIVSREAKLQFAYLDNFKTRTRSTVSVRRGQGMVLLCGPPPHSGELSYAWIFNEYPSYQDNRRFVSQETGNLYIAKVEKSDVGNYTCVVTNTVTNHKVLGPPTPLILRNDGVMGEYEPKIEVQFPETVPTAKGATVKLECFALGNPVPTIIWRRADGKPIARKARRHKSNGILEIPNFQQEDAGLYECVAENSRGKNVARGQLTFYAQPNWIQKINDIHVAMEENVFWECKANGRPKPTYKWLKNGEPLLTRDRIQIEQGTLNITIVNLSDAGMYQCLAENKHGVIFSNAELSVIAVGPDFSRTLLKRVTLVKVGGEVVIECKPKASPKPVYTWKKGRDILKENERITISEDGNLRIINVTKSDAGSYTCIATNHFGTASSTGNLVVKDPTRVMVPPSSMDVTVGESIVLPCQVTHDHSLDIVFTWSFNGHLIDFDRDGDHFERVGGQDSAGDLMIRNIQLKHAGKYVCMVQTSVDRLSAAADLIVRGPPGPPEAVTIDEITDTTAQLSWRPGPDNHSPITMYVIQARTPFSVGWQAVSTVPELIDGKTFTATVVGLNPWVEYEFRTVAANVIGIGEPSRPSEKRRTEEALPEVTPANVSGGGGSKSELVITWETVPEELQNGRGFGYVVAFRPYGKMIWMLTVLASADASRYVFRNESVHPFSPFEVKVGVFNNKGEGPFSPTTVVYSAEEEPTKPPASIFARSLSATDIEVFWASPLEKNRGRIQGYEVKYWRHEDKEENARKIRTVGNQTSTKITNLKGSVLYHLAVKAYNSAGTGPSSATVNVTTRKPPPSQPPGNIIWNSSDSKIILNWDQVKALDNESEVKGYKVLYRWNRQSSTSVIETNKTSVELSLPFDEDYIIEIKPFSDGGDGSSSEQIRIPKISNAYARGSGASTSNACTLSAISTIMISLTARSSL
Chain of UniProt Q9H5X1 (Q9H5X1 whole entry, looked up): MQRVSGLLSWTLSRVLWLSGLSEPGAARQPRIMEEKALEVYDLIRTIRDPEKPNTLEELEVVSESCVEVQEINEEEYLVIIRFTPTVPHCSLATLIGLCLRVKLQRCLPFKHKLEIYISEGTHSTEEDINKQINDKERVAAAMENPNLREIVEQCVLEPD
Chain of UniProt P19784 (P19784 whole entry, looked up): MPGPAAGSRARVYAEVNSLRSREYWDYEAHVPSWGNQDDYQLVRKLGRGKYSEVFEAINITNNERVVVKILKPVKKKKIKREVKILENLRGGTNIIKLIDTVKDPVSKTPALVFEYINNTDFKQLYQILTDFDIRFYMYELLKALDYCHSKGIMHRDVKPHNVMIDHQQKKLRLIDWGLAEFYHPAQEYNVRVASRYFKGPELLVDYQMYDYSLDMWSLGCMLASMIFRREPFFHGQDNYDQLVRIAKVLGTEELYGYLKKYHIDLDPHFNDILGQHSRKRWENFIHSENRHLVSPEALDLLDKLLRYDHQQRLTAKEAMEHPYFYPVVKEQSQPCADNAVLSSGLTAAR
Chain of UniProt P48729 (P48729 whole entry, looked up): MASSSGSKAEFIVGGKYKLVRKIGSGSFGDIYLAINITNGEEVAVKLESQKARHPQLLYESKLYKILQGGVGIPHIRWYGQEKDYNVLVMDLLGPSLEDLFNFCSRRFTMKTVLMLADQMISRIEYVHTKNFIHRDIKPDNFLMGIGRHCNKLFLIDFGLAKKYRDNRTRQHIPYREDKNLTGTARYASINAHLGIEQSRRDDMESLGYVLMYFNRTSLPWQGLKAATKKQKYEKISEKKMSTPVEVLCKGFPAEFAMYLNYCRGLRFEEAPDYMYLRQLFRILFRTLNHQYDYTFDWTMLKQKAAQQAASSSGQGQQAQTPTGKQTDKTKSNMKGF
Chain of UniProt Q9NSV4 (Q9NSV4 whole entry, looked up): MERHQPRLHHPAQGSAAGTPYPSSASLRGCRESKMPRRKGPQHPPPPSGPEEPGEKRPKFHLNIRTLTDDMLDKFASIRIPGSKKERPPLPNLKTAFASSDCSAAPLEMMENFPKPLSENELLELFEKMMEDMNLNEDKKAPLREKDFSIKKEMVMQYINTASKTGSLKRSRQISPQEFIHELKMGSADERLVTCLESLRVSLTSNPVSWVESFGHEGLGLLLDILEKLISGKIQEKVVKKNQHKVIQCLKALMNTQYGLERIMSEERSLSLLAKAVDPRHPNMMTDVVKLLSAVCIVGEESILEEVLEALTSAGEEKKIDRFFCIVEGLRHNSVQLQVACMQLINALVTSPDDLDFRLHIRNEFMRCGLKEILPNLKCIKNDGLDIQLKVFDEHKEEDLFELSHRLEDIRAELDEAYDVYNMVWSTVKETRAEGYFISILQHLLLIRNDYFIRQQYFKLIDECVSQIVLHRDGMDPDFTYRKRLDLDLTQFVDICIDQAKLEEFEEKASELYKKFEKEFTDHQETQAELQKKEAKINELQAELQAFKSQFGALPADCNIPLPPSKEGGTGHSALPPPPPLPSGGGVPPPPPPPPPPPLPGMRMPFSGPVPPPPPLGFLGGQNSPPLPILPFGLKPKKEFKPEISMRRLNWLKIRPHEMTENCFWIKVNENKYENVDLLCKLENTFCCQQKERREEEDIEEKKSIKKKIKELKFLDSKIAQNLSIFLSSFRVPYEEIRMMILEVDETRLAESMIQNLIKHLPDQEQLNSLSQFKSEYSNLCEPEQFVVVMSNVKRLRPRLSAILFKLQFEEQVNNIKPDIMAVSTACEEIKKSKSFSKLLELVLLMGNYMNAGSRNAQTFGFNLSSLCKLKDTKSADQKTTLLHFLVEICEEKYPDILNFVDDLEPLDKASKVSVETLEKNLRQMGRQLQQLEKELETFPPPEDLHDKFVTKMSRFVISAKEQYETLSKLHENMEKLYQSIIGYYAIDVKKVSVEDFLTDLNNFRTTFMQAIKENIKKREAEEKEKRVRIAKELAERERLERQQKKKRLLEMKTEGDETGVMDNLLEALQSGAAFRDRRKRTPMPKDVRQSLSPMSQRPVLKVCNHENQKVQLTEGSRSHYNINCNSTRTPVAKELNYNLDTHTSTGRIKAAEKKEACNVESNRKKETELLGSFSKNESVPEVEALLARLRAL
Chain of UniProt Q9Y6M4 (Q9Y6M4 whole entry, looked up): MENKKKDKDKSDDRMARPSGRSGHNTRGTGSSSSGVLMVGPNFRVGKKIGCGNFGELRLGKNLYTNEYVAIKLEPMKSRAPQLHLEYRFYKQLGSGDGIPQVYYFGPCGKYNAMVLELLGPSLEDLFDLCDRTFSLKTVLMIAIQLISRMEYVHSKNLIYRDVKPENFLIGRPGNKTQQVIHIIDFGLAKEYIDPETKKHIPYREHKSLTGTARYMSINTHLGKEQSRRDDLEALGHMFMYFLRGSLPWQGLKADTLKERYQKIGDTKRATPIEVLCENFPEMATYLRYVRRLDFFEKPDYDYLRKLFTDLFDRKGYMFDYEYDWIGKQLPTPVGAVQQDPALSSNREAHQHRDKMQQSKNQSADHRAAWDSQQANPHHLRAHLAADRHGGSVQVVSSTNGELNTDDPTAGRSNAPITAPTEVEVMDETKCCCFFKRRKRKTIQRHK
Chain of UniProt O96017 (O96017 whole entry, looked up): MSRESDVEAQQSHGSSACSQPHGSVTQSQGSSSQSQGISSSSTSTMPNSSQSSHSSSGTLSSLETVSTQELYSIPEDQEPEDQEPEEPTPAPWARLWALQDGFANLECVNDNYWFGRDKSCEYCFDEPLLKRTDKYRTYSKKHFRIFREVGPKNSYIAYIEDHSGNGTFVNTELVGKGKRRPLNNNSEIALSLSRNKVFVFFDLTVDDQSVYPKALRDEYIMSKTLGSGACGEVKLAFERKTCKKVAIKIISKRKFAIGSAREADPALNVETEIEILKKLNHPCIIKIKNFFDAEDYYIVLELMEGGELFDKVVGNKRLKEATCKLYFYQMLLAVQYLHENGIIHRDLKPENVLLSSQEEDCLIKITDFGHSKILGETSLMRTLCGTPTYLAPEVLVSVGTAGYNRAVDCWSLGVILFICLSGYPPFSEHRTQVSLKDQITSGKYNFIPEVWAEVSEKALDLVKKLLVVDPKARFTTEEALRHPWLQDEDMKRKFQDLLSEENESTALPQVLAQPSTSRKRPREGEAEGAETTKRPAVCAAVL
Chain of UniProt P61923 (P61923 whole entry, looked up): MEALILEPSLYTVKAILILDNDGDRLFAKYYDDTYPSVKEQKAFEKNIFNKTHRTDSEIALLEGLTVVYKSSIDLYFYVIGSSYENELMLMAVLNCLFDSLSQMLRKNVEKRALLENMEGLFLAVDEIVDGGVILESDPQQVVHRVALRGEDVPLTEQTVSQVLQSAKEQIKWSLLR

Compound in the experiment: c1ccc([C@@H]2C[C@H]2NC2CCNCC2)cc1
The experiment in a line: log2 fold change, soluble protein after heating vs DMSO (PISA); higher = thermal stabilisation; K562 lysate, 10 uM; active = over 0.2 and 3.5 SD of the protein, either way, in both replicates (recomputed). A digest of the protocol:
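K562 pellets were dounce-homogenised in PBS pH 7.4 with 1 mM MgCl2, and the crude extract at 1 mg/mL protein was treated with 10 μM compound for 30 min. Aliquots were heated for 3 min across 48°C-58°C, pooled, and brought to 0.5% NP-40 at 4°C; soluble protein was the supernatant after 21,000xg for 90 min. Soluble protein was quantified by TMTpro 16plex LC-MS/MS with channel sums equalised, and reported as log2 fold change in thermal stability against DMSO controls, with values from duplicates.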
In the case of COQ8A (UniProt Q8NI60), the log2 fold change is 0. Next, CKAP2 (UniProt Q8WWK9): -0.021; CHEK2 (UniProt O96017): 0.014.

With DDX4 (UniProt Q9NQI0), the log2 fold change was -0.265. Consider CLCN3 (UniProt P51790), for which the log2 fold change was 0.017.

Regarding CHORDC1 (UniProt Q9UHD1), the log2 fold change was 0.037. Take CHML (UniProt P26374): the log2 fold change is -0.03.

As to CSNK1A1 (UniProt P48729), the log2 fold change is -0.044. Turning to DNAH5 (UniProt Q8TE73), the log2 fold change is -0.216. Next, DIAPH3 (UniProt Q9NSV4): 0.195; CSNK2A2 (UniProt P19784): 0.015; CIAO2A (UniProt Q9H5X1): 0.064. The figure for CSNK1G3 (UniProt Q9Y6M4) is -0.03; for DDX39A (UniProt O00148) it is 0; for CIP2A (UniProt Q8TCG1) it is 0.018. The figure for COG4 (UniProt Q9H9E3) is 0.011; for DERA (UniProt Q9Y315) it is 0.209.

Take CNTN4 (UniProt Q8IWV2): the log2 fold change is -0.319. Next, DAZAP1 (UniProt Q96EP5): -0.086; COPZ1 isoform 4 (UniProt P61923): 0.096. In the case of DBF4 (UniProt Q9UBU7), the log2 fold change was 0.078.
